Experimental data from ChEMBL document CHEMBL3988442, “University of Dundee, Small-Polar-MMV Screening Library” (2021).
Screen size: about 48,000 compounds; about 13,000 (27%) showed an effect of 50% or more. The list shows a part of the results.

tested on: Wolbachia pipientis; experiment: Anti-Wolbachia Cell-Based Screen; assay type: functional; parameters: scale not given: in the data most compounds retested in dose-response had high values; conditions: 5 µM

In order of falling “Percent Effect” value:
1. O=C(Nc1ccccc1OCCc1ccccn1)N1CCOCC1  129.1%
2. CS(=O)(=O)N1CCC(CNc2cc(Cl)ccc2C#N)CC1  125.4%
3. O=C(Nc1ccccc1OCCc1ccccn1)N1CC[C@@H](O)C1  116.1%
4. N#Cc1ccc(Cl)cc1NCC1CC1  111.8%
5. N#Cc1ccc(Cl)cc1NCC1CCOC1 (stereo not given)  108.5%
6. CS(=O)(=O)N1CCC(CNc2c(Cl)cccc2C#N)CC1  98.55%
7. O=C(Nc1ccccc1OCCc1ccccn1)N1CCOCC(O)C1 (stereo not given)  83.92%
8. O=C(Nc1ccccc1OCc1ccccn1)NC1CCOCC1  8.72%
9. CN(CC1CCCCO1)C(=O)c1ccnc(OC2CCC2)c1 (stereo not given)  4.497%
10. CC(C)OCCC(=O)N(C)CCCc1cc(-c2ccccc2)no1  2.535%
11. COc1ccc(Oc2ncccc2NC(=O)N2CCOCC2)cc1  2.048%
12. N#Cc1ccc(Cl)cc1N1CCC(OC2CCOCC2)CC1  1.592%
13. CN(c1ccc(CNc2c(Cl)cccc2C#N)cc1)S(C)(=O)=O  0.1811%
14. CC(C)CC(=O)N[C@H](C)c1c(-c2ccc(Cl)cc2)noc1C(=O)O.Cl  -0.2726%
15. CCOC(C)c1nc(CN2CCN(Cc3cccnc3)CC2)cs1 (stereo not given)  -1.889%
16. O=C(Nc1ccccc1OCCc1ccccn1)NC1CCOCC1  -2.172%
17. O=C(c1ccco1)N(CC(F)(F)F)C1CCOCC1  -3.164%
18. Cc1n[nH]c(C)c1Sc1ccccc1NC(=O)N1CCOCC(O)C1 (stereo not given)  -4.124%
19. Cc1nn(C)c(C)c1NC(=O)CNc1cc(C(F)(F)F)ccc1F  -4.216%
20. CS(=O)(=O)N1CCC(Nc2ccnc3ccc(Cl)cc23)CC1  -4.778%
21. CCS(=O)(=O)c1ccc(CNc2c(Cl)cccc2C#N)cc1  -6.207%
22. C=C(C)COc1ccccc1NC(=O)N1CCOCC(CO)C1 (stereo not given)  -7.017%
23. Cc1nc(C)c(CNC(=O)NC2CC(C)(C)OC2(C)C)s1 (stereo not given)  -7.711%
24. CC(Oc1ccccc1C(F)(F)F)C(=O)NCCCC(N)=O (stereo not given)  -9.185%
25. COc1ccccc1CC1CCN(C(=O)CCc2ccccn2)CC1  -10.18%
26. N#Cc1cc(F)ccc1NCC1CCN(S(=O)(=O)C(F)F)CC1  -12.01%
27. N#Cc1cc(C(F)(F)F)ccc1NCC1CCS(=O)(=O)CC1  -17.13%
28. N#Cc1ccc(NCCCOCC2CCOC2)c(F)c1 (stereo not given)  -19.41%
29. N#Cc1cc(F)ccc1NCC1CCS(=O)(=O)CC1  -20.22%
30. O=S1(=O)CCC(n2nc(Cc3cccs3)nc2-c2cnccn2)C1 (stereo not given)  -137.3%
